The values below come from PubChem BioAssay.

“And” between values parts separate entries of the source, which are not always exact repeats. Equal entries are not always repeated. Results filed as inconclusive are left out. Where a structure was tested more than once in an assay, its records may differ in their call. The source made the active and inactive calls.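 Rule for the calls, unless noted: active = normalized viability below 100% at a tested concentration; inactive = the rest.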

Assay [1] can be described thus: growth inhibition of DIPG glioma cells, dose response, cell-based, JHH-DIPG-1, MIPE4.0, CellTiter-Glo, qHTS (AID 1347062; cut-off not given, nearly all actives have AC50 up to about 27 µM). Particulars: JHH-DIPG-1 viability, CellTiter-Glo ATP luminescence. Background: In ATP-based viability assays light output follows the ATP content of the culture.
Assay [2] in a line: growth inhibition of DIPG glioma cells, dose response, cell-based, SU-DIPG-IV, MIPE4.0, CellTiter-Glo, qHTS (AID 1347063; cut-off not given, nearly all actives have AC50 up to about 30 µM;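 note: compound exposure lasted 48 hours before the viability readout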). Particulars: SU-DIPG-IV viability, CellTiter-Glo ATP luminescence.
Assay [3] in a line: SU-DIPG-VI glioma cell viability, MIPE4.0 library, CellTiter-Glo luminescence, qHTS (AID 1347066; cut-off not given, nearly all actives have AC50 up to about 30 µM;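 note: cells exposed to compound for 48 hours before readout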). Particulars: CellTiter-Glo ATP luminescence.
Assay [4] in a line: growth inhibition of DIPG glioma cells, dose response, cell-based, SU-DIPG-XIII, MIPE5.0, CellTiter-Glo, qHTS (AID 1347064; cut-off not given, nearly all actives have AC50 up to about 23 µM;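 for AC50: cells exposed to compound for 48 hours before the viability read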). The conditions noted are these: SU-DIPG-XIII viability, CellTiter-Glo ATP luminescence.
Assay [5] is described as follows: viability loss in pontine glioma line – cell-based, SU-DIPG-XXV, MIPE5.0, CellTiter-Glo, qHTS, dose response (AID 1347065; cut-off not given, nearly all actives have AC50 up to about 26 µM;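 note: cells exposed to compound for 48 hours before ATP readout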). Particulars: CellTiter-Glo ATP luminescence.
Assay [6] is described as follows: SU-DIPG-XXV glioma cell viability, MIPE5.0 library, qHTS (AID 1347068; cut-off not given, nearly all actives have IC50 up to about 30 µM). (In general: qHTS replaces the single test concentration by a dilution series.)
Assay [7] can be described thus: kinase inhibitors against Plasmodium liver-stage infection, cell-based, known kinase inhibitor set, luminescence, hepatoma host viability (AID 624392; call rule not given here;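 note: infected cells incubated roughly two days before readout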). Particulars: Plasmodium liver stage in hepatoma cells, luciferase luminescence, concentration not given here; liver cell % of control: measured here: host liver cell viability; parasite % of control: stronger effect = lower value.

Assay [8] is described as follows: JHH-DIPG-1 glioma cell viability, MIPE5.0 library, CellTiter-Glo luminescence, qHTS (AID 1347067; cut-off not given, nearly all actives have AC50 up to about 26 µM;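 note: cells exposed to compound for 48 hours before readout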). Particulars: JHH-DIPG-1 glioma viability, CellTiter-Glo ATP luminescence.
A short description of assay [9]: sensitizers of A549 cells to miR-34 induction, primary screen, imaging, A549 dox-inducible miR-34, nuclei and caspase counts (AID 1347080;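 active = compounds whose cell count with miR-34 switched on is under 0.7 times the count with it off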). The conditions noted are these: A549 miR-34 inducible, Hoechst nuclei count, 48 h.
A short description of assay [10]: modifiers of HSF1 nuclear foci, imaging, Selleck Cancer Library (AID 1347162; in the data active = plate-normalised HSF1 focus index below about 0.46). Particulars: human cells, at 10 µM; SSMD: measured here: HSF1 foci SSMD mean; cell count: measured here: cell number; plate-normalised HSF1 focus index: stronger effect = lower value.
A short description of assay [11]: survival rescue of mitochondrial mutant cells in low glucose, primary screen, MELAS cybrids, Rieske KO mouse fibroblasts, CellTiter-Glo (AID 1508586;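 active = mean z-score across replicates of 1.96 or higher in either the MELAS or the Rieske mutant cell line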;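 note: z relative to plate mean and SD of compound and empty wells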).
Assay [12] can be described thus: ovarian cancer cell viability with rucaparib, profiling panel, oncology-focused library, rucaparib conditional (AID 1508598). The conditions noted are these: patient-derived ovarian cancer cells, CellTiter-Glo viability, 144 h, stronger effect = lower value.

`CC/C=C\C[C@H]1C(=O)CC[C@@H]1CC(=O)OC`: the call in assay [1], in assay [2] and in [3] was inactive.
Consider `N#Cc1ccc(Oc2ccc3c(c2)COB3O)cc1`, for which the molecule was called inactive in [2], in assay [4], in assay [5], in assay [3] and in assay [6].
As for `COc1cc(OCc2cccc(-c3ccccc3)c2C)cc(OC)c1CN1CCCC[C@H]1C(=O)O`, the result in assay [4] was inactive. In addition, the AC50 in assay [5] is 20.9 µM (active).
For `C[C@]1(CO)CN(c2cc(C(=O)Nc3ccc4c(c3)-c3c(c(C(N)=O)nn3-c3ccc(F)cc3)CC4)c(Cl)cn2)C[C@@]1(C)CO`, the AC50 in assay [2] was 2.09 µM (active).
Regarding `COc1cc(N2CCC(C(N)=O)CC2)ccc1Nc1nc(N)c(Cl)c(Nc2ccccc2S(=O)(=O)C(C)C)n1`, the AC50 in assay [2] is 5.9 µM (active).
With `Cc1nc(N)sc1-c1ccnc(Nc2ccc(N3CCOCC3)cc2)n1`, the liver cell % of control in [7] was 72.4% and 73.5% and 98.2%. For the same molecule, the parasite % of control in assay [7] was 0.414% (inactive) and 0.47% (inactive) and 0.326% (active). Further, the AC50 was 20.9 µM (active) in assay [2], 5.9 µM (active) in assay [4], 2.63 µM (active) in [5] and 14.8 µM (active) in assay [8]. Moreover, the fold change in assay [9] (stronger effect = lower value, cell number ratio, induced over uninduced) was 0.855 (inactive); in assay [9] (measured here: relative caspase fold change +Dox/-Dox), 1.29. Further, the cell count stood at 1260 in [9] (measured here: total cells with miR-34 induction, stronger effect = lower value); 1470 in [9] (measured here: total cells without miR-34 induction); 7110 in [10]. Besides, the SSMD in assay [10] was 3.31. For the same molecule, the plate-normalised HSF1 focus index in assay [10] is 1.12 (inactive). In addition, the z-score in assay [11] (MELAS cybrid survival, CellTiter-Glo 48 h, stronger effect = higher value) was 1.86 (inactive); in [11] (Rieske KO mouse fibroblast survival, CellTiter-Glo 72 h), -0.218. In addition, the viability was 109% (inactive) in assay [12] (at 0.000305 µM, OCI-C5x cells, with rucaparib 10 µM, 100% = cells with rucaparib alone); 111% (inactive) in assay [12] (at 0.000305 µM, OCI-C5x cells, without rucaparib); 125% (inactive) in assay [12] (at 0.000305 µM, OCI-P5x cells, with rucaparib 20 µM, 100% = cells with rucaparib alone); 120% (inactive) in [12] (at 0.000305 µM, OCI-P5x cells, without rucaparib); 110% (inactive) in assay [12] (at 0.00122 µM, OCI-C5x cells, with rucaparib 10 µM, 100% = cells with rucaparib alone); 112% (inactive) in [12] (at 0.00122 µM, OCI-C5x cells, without rucaparib). In addition, the viability in [12] (at 0.00122 µM, OCI-P5x cells, with rucaparib 20 µM, 100% = cells with rucaparib alone) was 115% (inactive); in assay [12] (at 0.00122 µM, OCI-P5x cells, without rucaparib), 120% (inactive); in assay [12] (at 0.00488 µM, OCI-C5x cells, with rucaparib 10 µM, 100% = cells with rucaparib alone), 104% (inactive); in [12] (at 0.00488 µM, OCI-C5x cells, without rucaparib), 112% (inactive); in [12] (at 0.00488 µM, OCI-P5x cells, with rucaparib 20 µM, 100% = cells with rucaparib alone), 117% (inactive); in [12] (at 0.00488 µM, OCI-P5x cells, without rucaparib) it was 124% (inactive). Moreover, the viability in [12] (at 0.0195 µM, OCI-C5x cells, with rucaparib 10 µM, 100% = cells with rucaparib alone) is 104% (inactive); in assay [12] (at 0.0195 µM, OCI-C5x cells, without rucaparib) it was 95.4% (active); in assay [12] (at 0.0195 µM, OCI-P5x cells, with rucaparib 20 µM, 100% = cells with rucaparib alone), 116% (inactive); in assay [12] (at 0.0195 µM, OCI-P5x cells, without rucaparib), 113% (inactive); in assay [12] (at 0.0781 µM, OCI-C5x cells, with rucaparib 10 µM, 100% = cells with rucaparib alone), 109% (inactive); in assay [12] (at 0.0781 µM, OCI-C5x cells, without rucaparib) it was 108% (inactive). In addition, the viability in assay [12] (at 0.0781 µM, OCI-P5x cells, with rucaparib 20 µM, 100% = cells with rucaparib alone) was 115% (inactive); in [12] (at 0.0781 µM, OCI-P5x cells, without rucaparib), 115% (inactive); in assay [12] (at 0.313 µM, OCI-C5x cells, with rucaparib 10 µM, 100% = cells with rucaparib alone), 109% (inactive); in assay [12] (at 0.313 µM, OCI-C5x cells, without rucaparib), 110% (inactive); in assay [12] (at 0.313 µM, OCI-P5x cells, with rucaparib 20 µM, 100% = cells with rucaparib alone) it was 116% (inactive); in assay [12] (at 0.313 µM, OCI-P5x cells, without rucaparib), 113% (inactive). Also, the viability in [12] (at 1.25 µM, OCI-C5x cells, with rucaparib 10 µM, 100% = cells with rucaparib alone) is 101% (inactive); in [12] (at 1.25 µM, OCI-C5x cells, without rucaparib), 113% (inactive); in [12] (at 1.25 µM, OCI-P5x cells, with rucaparib 20 µM, 100% = cells with rucaparib alone), 113% (inactive); in [12] (at 1.25 µM, OCI-P5x cells, without rucaparib) it was 111% (inactive); in assay [12] (at 5 µM, OCI-C5x cells, with rucaparib 10 µM, 100% = cells with rucaparib alone) it was 107% (inactive); in assay [12] (at 5 µM, OCI-C5x cells, without rucaparib), 108% (inactive). For the same molecule, the viability is 97% (active) in [12] (at 5 µM, OCI-P5x cells, with rucaparib 20 µM, 100% = cells with rucaparib alone) and 102% (inactive) in [12] (at 5 µM, OCI-P5x cells, without rucaparib).

For orientation: AC50 means the concentration giving half of the maximal activity seen. The term viability denotes a read-out of living cells in per cent, often relative to untreated cells.
